Measurements published in ChEMBL document CHEMBL3988442, “University of Dundee, Small-Polar-MMV Screening Library” (2021).
Potency and affinity values are given separately.

These compounds were tested against Protein translocase subunit SecA (Escherichia coli (strain K12)) (UniProt P10408) (assay: Assay to Identify E. coli SecA ATPase Inhibitors). Conditions: 30 µM.
Type: functional
Parameters: scale not given: direction of the effect not stated beside the values

Sequence of Protein translocase subunit SecA (Escherichia coli (strain K12)) (P10408 whole entry): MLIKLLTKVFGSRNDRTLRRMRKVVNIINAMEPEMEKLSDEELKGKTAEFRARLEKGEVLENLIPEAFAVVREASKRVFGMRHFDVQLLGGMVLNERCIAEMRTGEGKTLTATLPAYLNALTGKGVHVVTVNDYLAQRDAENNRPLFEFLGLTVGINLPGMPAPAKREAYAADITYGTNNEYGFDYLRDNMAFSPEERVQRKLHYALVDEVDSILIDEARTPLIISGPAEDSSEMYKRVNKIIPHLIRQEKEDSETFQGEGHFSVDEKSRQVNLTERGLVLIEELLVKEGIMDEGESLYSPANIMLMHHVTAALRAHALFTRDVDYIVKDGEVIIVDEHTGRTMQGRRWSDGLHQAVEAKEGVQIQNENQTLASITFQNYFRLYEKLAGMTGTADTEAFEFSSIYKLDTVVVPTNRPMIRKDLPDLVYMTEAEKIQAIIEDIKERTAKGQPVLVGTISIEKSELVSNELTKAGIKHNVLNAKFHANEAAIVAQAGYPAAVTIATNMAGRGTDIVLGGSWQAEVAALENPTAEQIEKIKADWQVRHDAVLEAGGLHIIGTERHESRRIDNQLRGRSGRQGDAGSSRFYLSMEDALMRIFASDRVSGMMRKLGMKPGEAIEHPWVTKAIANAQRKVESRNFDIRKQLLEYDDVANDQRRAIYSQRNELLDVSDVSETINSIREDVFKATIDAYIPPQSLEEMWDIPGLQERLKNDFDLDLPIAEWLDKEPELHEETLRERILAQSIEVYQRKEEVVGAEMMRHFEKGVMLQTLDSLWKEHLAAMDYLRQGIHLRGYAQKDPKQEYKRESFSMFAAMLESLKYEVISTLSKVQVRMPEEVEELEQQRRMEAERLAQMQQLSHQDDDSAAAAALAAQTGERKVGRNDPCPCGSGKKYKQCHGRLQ

SMILES | Percent Effect
O=C(c1cccnc1)N1C[C@@H]2CC[C@H](C1)N(Cc1cccc(Cl)c1F)C2 | -2.44%
Cc1cc(-c2cnn(CCNC(=O)c3cccnc3)c2C2CC2)on1 | -4.86%
N#Cc1ccc(NCCNc2ccc(C(F)(F)F)cn2)nc1 | -2.89%
Cc1nn(C)c(N(C)C)c1CNCc1cccc(CN(C)C(C)C)c1 | -3.75%
Cc1nnc(NC(=O)CN(C)CC2CCCN2c2cccnn2)s1 (stereo not drawn) | -6.6%
Cc1cc(C(=O)NCc2cccnc2OC(C)C)no1 | -2.03%
OC(CN1CCN(Cc2ccc(F)c(F)c2)CC1)C1CC1 (stereo not drawn) | -3.08%
Cc1noc(C(C)N2CCN(CCC(=O)N3CCCCC3)CC2)n1 (stereo not drawn) | -2.79%
CCc1nc2ccccc2c(=O)n1CC1(O)CCN(S(C)(=O)=O)CC1 | -1.91%
Cn1ccc(CN2CCC(CCc3ccc(O)cc3)CC2)cc1=O | -1.04%
CCCNC(=O)N1CCN(Cc2cc(C)no2)CC1 | -3.25%
Cc1cccc(OCCC(=O)N2CCN(S(=O)(=O)N(C)C)CC2)c1C | 1.47%
Cc1nc2n(n1)CC(NCc1cc(Cl)c3c(c1)OCCCO3)CC2 (stereo not drawn) | -6.19%
COC(=O)N1CCCN(C(=O)NCc2ccc(Cl)s2)CC1 | -1.83%
Cc1cc(C2CCCN(CCCNS(C)(=O)=O)C2)n[nH]1 (stereo not drawn) | -3.61%
CC(C)CC(=O)N1CCCn2cnc(CN3CCCC3=O)c2C1 | -3.7%
O=C(Nc1ccccn1)N(CCO)Cc1ccsc1 | -2.18%
CCSCCC(=O)Nc1ncn(CC(=O)NCc2ccccc2)n1 | -4.92%
OCCn1nccc1C1CCN(CCCOc2ccc(F)cc2)CC1 | -5.89%

What follows are compounds tested against T1, Ubiquitin-activating enzyme e1, putative (Leishmania donovani (strain BPK282A1)) (UniProt E9BSI1) (assay: Leishmania donovani Ubiquitin Activating Enzyme (LdE1)). Conditions: 30 µM.
T1 sequence (whole entry): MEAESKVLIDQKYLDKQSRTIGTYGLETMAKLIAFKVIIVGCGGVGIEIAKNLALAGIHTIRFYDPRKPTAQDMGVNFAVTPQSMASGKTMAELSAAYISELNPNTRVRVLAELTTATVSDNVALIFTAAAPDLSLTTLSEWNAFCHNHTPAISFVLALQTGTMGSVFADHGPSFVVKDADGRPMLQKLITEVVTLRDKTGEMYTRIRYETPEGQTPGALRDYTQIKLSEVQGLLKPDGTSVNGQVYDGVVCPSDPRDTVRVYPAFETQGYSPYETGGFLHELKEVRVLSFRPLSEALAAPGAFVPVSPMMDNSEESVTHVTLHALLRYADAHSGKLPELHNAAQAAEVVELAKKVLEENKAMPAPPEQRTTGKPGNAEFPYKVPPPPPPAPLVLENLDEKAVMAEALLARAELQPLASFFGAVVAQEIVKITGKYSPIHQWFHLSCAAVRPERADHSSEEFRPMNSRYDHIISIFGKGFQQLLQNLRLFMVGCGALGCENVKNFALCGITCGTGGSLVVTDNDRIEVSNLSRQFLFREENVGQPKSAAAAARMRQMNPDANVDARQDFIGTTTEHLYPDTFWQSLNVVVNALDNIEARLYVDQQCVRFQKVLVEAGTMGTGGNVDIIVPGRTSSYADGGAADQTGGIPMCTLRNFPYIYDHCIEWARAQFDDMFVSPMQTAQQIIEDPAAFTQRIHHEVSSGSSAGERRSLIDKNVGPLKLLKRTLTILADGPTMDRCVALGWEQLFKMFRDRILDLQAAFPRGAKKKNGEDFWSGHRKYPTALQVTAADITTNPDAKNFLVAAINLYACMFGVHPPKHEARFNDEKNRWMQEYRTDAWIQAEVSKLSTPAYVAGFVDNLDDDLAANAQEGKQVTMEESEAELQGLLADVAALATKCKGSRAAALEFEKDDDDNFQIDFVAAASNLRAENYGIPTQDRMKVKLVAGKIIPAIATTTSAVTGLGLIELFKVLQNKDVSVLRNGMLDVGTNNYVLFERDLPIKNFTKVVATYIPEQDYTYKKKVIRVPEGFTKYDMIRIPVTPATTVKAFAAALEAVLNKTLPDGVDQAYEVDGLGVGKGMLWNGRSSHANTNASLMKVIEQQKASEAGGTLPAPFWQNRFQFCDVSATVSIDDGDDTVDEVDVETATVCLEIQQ
Type: functional
Parameters: scale not given: direction of the effect not stated beside the values

SMILES | Percent Effect
Cc1cnn(CC2CCCCN2CCC(=O)Nc2cc(C)on2)c1 (stereo not drawn) | 3.8%
CNS(=O)(=O)Cc1ccc(CNC(=O)Nc2cn[nH]c2)cc1 | 20.2%
Cc1c(C(=O)NC(CN2CCCC2=O)c2ccccc2)cnn1C (stereo not drawn) | 10.5%
O=C(O)c1nnn(-c2ccc(F)c(F)c2)c1-c1ccncc1 | 13.2%
Cc1ccccc1CCNC(=O)C1CC(=O)N(CC(F)(F)F)C1 (stereo not drawn) | 24.3%
CC(C)CN1CCCC2(CCN(C(=O)c3cnccn3)C2)C1 (stereo not drawn) | -2.6%
O=C(NCC(F)(F)F)C1CSCN1S(=O)(=O)c1ccc(F)cc1 (stereo not drawn) | 16.5%
CO[C@@H]1CC[C@H]2[C@H]1OCCN2C(=O)C1=CCCC1 | 10.4%
COCC1CN(Cc2ccc(C)o2)Cc2cn(C)nc21 (stereo not drawn) | 10.7%
Cc1cc(NC(=O)CCc2ccsc2)n(C)n1 | 4.17%
O=C(Cc1ccc(O)c(Cl)c1)N1CCCCC1CCn1cccn1 (stereo not drawn) | 13.5%
Cc1cnn(CC(C)NCc2csc(-c3ccco3)n2)c1 (stereo not drawn) | -3.8%
CCc1nnc2n1CCN(C(=O)c1ccc3nc(C)c(C)nc3c1)C2 | 1.39%
Cc1cc(CN(C)C(=O)NC(C)c2nncn2C)no1 (stereo not drawn) | 15.3%
COC(=O)CS(=O)(=O)CCC(=O)N1CCCC1c1ccsc1 (stereo not drawn) | 6.94%
CC(=O)N1CCN(S(=O)(=O)c2ccc(C)c(F)c2)CC1 | 10.5%
CN(C)C(=O)CN1C[C@@H]2CC[C@H](C1)N(Cc1cc(F)ccc1F)C2 | 5.48%
Cc1nn(C)c(N(C)C)c1CNCc1cccnc1-n1cncn1 | 8.86%
Cn1ccnc1CN1CCCCC1Cn1cccn1 (stereo not drawn) | 3.8%
COc1cc(C(=O)N2CCC(c3n[nH]c(C4CC4)n3)CC2)ccc1C | -1.27%
O=C(c1cccnc1)N1C[C@@H]2CC[C@H](C1)N(Cc1cccc(Cl)c1F)C2 | 8.22%
Cc1cc(-c2cnn(CCNC(=O)c3cccnc3)c2C2CC2)on1 | 4.05%
N#Cc1ccc(NCCNc2ccc(C(F)(F)F)cn2)nc1 | 7.89%
Cc1nn(C)c(N(C)C)c1CNCc1cccc(CN(C)C(C)C)c1 | 13.5%
Cc1nnc(NC(=O)CN(C)CC2CCCN2c2cccnn2)s1 (stereo not drawn) | -2.7%
Cc1cc(C(=O)NCc2cccnc2OC(C)C)no1 | 8.11%
OC(CN1CCN(Cc2ccc(F)c(F)c2)CC1)C1CC1 (stereo not drawn) | 8.22%
Cc1noc(C(C)N2CCN(CCC(=O)N3CCCCC3)CC2)n1 (stereo not drawn) | 10.5%
CCc1nc2ccccc2c(=O)n1CC1(O)CCN(S(C)(=O)=O)CC1 | 17.6%
